From PubChem BioAssay (NCI)
The panel holds about 83,000 compounds, 20% with a hit somewhere; the sample as a whole holds those more often.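 A percent growth of 40 corresponds to 60% growth inhibition; 0 means no net growth; -100 means all cells died. Active threshold: below 10.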 The source made the active and inactive calls.

The compounds below were run on NCI-H322M lung (assay: NCI-60 one-dose screen, 48 h (100 = growth as untreated, 0 = no growth, -100 = all killed)). Settings: 10 µM unless noted.
Protocol: Growth inhibition of the NCI-H322M human Non-Small Cell Lung tumor cell line is measured as a screen for anti-cancer activity. Cells are grown in 96 well plates and exposed to the test compound for 48 hours. Compounds are tested at a single concentration, which is 10^-5 M for most compounds. The reported endpoint is percent growth (GI% or GIPRCNT), where numbers from 0 - 100% represent growth inhibition, and numbers from -100% - 0 represent cell death. For example, a value of 40 represents 60% growth inhibition. A value of 0 means no net growth occurred over the course of the experiment. A value of -40 indicates 40% of cells at the beginning of the experiment died by the end of the experiment. A value of -100 means all cells are dead at the end of the experiment.
NCI-60 Human Tumor Cell Lines Screen was performed using the standard one-dose NCI protocol, which is described in more detail at https://dtp.cancer.gov/discovery_development/nci-60/default.htm.
Compounds with GIPRCNT values below 10 were considered active. Activity score was based on GIPRCNT using the following formula: […]
Score is 0 for GIPRCNT values of 100 or above, 50 for GIPRCNT values of 0, and 100 for GIPRCNT values of -100.

SMILES	growth
CCCCOc1ccc(C(C)(C)c2ccc(OCCCC)cc2)cc1	99.1% (inactive)
Cc1ccsc1/C=C/C1=NCCCN1C	102% (inactive)
N=C(N)/N=C(\CCc1nc2ccccc2[nH]1)c1nc2ccccc2[nH]1	118% (inactive)
O=C(/C=C/c1cccnc1)NCCCCC1CCCN(C(=O)c2ccccc2)C1 (stereo not given)	65.3% (inactive)
O=[P@@]1(c2ccccc2)O[C@H](COCc2ccccc2)[C@@H](OCc2ccccc2)[C@H](OCc2ccccc2)[C@H]1NCc1ccccc1	47.9% (inactive)
COc1ccc2c(c1)C(=O)/C(=C/c1ccc([N+](=O)[O-])s1)O2	11.4% (inactive)
COc1cc(-c2cc(C(=O)Nc3nc4ccccc4s3)nc3cc(-c4ccccc4)nn23)cc(OC)c1OC	90.9% (inactive)
CCC(C)CC(C)C(=O)c1c(O)ccn(O)c1=O (stereo not given)	52.5% (inactive)
O=c1[nH]c(Cl)nc2c1cnn2-c1ccccc1	112% (inactive)
COc1ccc(Cn2cc3c(c2-c2ccccc2)CCc2cncnc2-3)cc1	110% (inactive)
CCN(CC)CCCCNc1c2ccccc2[n+](C)c2c1[nH]c1ccccc12	-35.5% (active)
COC(=O)CCC1=C(C)/C(=C/c2[nH]c(-c3ccc[nH]3)cc2OC)N=C1C	26.6% (inactive)
COc1cc2c(cc1OCCCOc1ccc(-c3cc4ccccc4c4ccccc34)cc1)N=C[C@@H]1CCCN1C2=O	-69.4% (active)
COc1ccc(-c2nnc(COc3ccc(NC(=O)Nc4cc(C(F)(F)F)cc(C(F)(F)F)c4)cc3F)o2)cc1	23.4% (inactive)
COc1ccc(-c2cc(C(=O)Nc3nc4cc(C)c(C)cc4s3)nc3cc(-c4ccccc4)nn23)cc1OC	119% (inactive)
O=C(/C=C/c1cccnc1)/C=C/c1cccnc1	122% (inactive)
CC(=O)c1ccc2c3c(n(C)c2c1)CCCC3	117% (inactive)
CCN1C(=O)c2ccc3c4c(ccc(c24)C1=O)C(=O)N(CCCNCc1ccccc1OC)C3=O	-31.6% (active)
O=C(/C(=C/c1ccc([N+](=O)[O-])cc1)c1ccccc1)c1ccccc1	74.3% (inactive)
C/C(=C\CCc1ccsc1)CC/C=C(\C)CCCN1CCN(CCO)CC1	71.8% (inactive)

SMILES	growth
Cn1cc(-c2csc(-c3c[nH]c4ncccc34)n2)c2cc(F)cnc21	70.7% (inactive)
Cn1c(=O)c2nc(SCc3ccccc3)n(C)c2n(C)c1=O	109% (inactive)
CN1C(=O)/C(=C/c2nc(-c3cccc(F)c3)n3ccccc23)c2ccccc21	80.8% (inactive)
CC(C)(C)c1cc(O)c(O)c(C(C)(C)C)c1	63.5% (inactive)
CO[C@H]1/C=C/O[C@@]2(C)Oc3c(C)c(O)c4c(O)c(c(/C=N/N5C(C)CN(Cc6ccccc6)CC5C)c(O)c4c3C2=O)NC(=O)/C(C)=C\C=C\[C@H](C)[C@H](O)[C@@H](C)[C@@H](O)[C@@H](C)[C@H](OC(C)=O)[C@@H]1C (stereo not given in full)	121% (inactive)
COC(=O)[C@]12CC[C@@H](C)[C@H](C)[C@@H]1C1=CC[C@@H]3[C@@]4(C)C[C@@H](OC(=O)c5ccco5)[C@H](O)[C@@](C)(CO)[C@@H]4[C@H](O)C[C@@]3(C)[C@]1(C)CC2	-93.8% (active)
O=C(NCCc1ccccc1)C1CCC(=O)N1Cc1ccc(Br)cc1 (stereo not given)	101% (inactive)
CCOC(=O)c1c(C)nc(C)c(C(=O)OCC)c1-c1cccnc1	108% (inactive)
Nc1nc(SCC2(CCl)COC2)c2[nH]cnc2n1	102% (inactive)
Cc1cc(C)c(OC(=O)CSc2nc3ccccc3c(=O)n2CCc2ccccc2)cc1C	89.3% (inactive)
CCN1C2=C(SC(=S)C1=C1SC(C(=O)OC)=C(C(=O)OC)S1)SC(=Nc1ccc(OC)cc1)C2=O	48.4% (inactive)
CCN(CC)CCCNCCCNc1cc(OC)cc2cccnc12	81% (inactive)
c1ccc(N2CCN(c3nncc4ccccc34)CC2)nc1	114% (inactive)
N#CCNc1ccccc1N	82% (inactive)
CC[C@]1(O)CC2CN(CCc3c([nH]c4ccccc34)[C@@](C(=O)OC)(c3cc4c(cc3OC)N(C)[C@H]3[C@@](O)(C(=O)OC)[C@H](OC(C)=O)[C@]5(CC)C=CCN6CC[C@]43[C@@H]65)C2)C1 (stereo not given in full)	54.4% (inactive)
CCOC(=O)C1C(=O)OC2CCCCC21 (stereo not given)	113% (inactive)
Cn1cc(-c2csc(-c3cn(C)c4ncccc34)n2)c2cccnc21	106% (inactive)
O=C(/C=C/c1cc2ccccc2[nH]c1=O)c1ccc(Cl)cc1	62.4% (inactive)
COc1ccc(C2CC(c3ccc(OC)c(OC)c3)=NN2C(=O)c2cc(OC)c(OC)c(OC)c2)cc1 (stereo not given)	37.7% (inactive)
N#Cc1ccc(NC(=O)Nc2ccc(Oc3ccc(NC(=O)Nc4ccc(C#N)cc4)cc3)cc2)cc1	61.8% (inactive)
